ALDH1A1 inh: blocks purified human ALDH1A1 activity. P00352. Purified ALDH1A1, NADH fluorescence, propionaldehyde substrate. Potency, µM (titrated, usually from 75.3 µM), inactives show at the highest dose activity, negative = inhibition, usual class: inhibitors. 7.3% of 220,000 active. AID 1030; active means well fitted inhibition curve with a large enough effect, not every such curve was filed as active; inconclusive means small, poorly fitted or top-dose-only effect, or another doubt; inactive means no such curve, though single readings can be large or run the other way;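 further: potency means the concentration at half of the fitted maximal effect; plate controls were no enzyme wells and a reference inhibitor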
NPSR antag: blocks cAMP signaling of the human neuropeptide S receptor; Q6W5P4; CHO-NPSR cells, cAMP TR-FRET, antagonist mode; Potency, µM (titrated, usually from 38.3 µM), without a hit: at the top dose activity change, negative = inhibition, usual class: inhibitors; 1% of 220,000 active; AID 1461; further: potency means the concentration at half of the fitted maximal effect; nearly all actives have a fitted effect of over 50% in size
Target sequence (Q6W5P4 whole entry, looked up): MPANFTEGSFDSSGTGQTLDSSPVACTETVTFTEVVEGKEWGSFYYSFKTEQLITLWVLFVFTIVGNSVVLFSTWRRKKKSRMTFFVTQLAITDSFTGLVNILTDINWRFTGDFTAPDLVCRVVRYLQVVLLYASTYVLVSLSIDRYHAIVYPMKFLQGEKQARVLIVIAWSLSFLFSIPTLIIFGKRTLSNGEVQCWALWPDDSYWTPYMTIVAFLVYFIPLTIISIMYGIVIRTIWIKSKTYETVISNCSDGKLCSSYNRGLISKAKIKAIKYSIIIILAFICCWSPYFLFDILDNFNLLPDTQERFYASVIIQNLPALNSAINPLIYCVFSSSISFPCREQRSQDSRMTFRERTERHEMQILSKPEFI
HPGD inh: inhibitors of human 15-hydroxyprostaglandin dehydrogenase (HPGD); P15428; purified HPGD, NADH fluorescence kinetic, PGE2 substrate; Potency, µM, inactives show at the highest dose activity change, negative = inhibition, actives largely listed as inhibitors; 4.3% of 150,000 active; AID 894; active means well fitted inhibition curve with a large enough effect, not every such curve was filed as active; inconclusive means small, poorly fitted or top-dose-only effect, or another doubt; inactive means no such curve, though single readings can be large or run the other way; further: potency means the concentration at half of the fitted maximal effect
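NADH formation kinetics: reaction with 30 uM PGE2 and 1 mM NAD+ (final), 20 nM enzyme, Tris-HCl pH 8 with Tween 20, after 15 min compound preincubation at room temperature. Fluorescence change, last versus first of five reads.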
IMPase Li cell: membrane-permeable IMPase blocker, potentiated with lithium | CHO-M1 cells, IP1 TR-FRET (IP-One), carbachol + lithium | Potency, µM (titrated, usually from 59.4 µM), for the others: top-dose activity, negative = IMPase inhibition, actives largely listed as inhibitors | 0.35% of 210,000 active | AID 1457;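 further: IP1 builds up when IMPase is blocked and the TR-FRET signal falls; potency means the concentration at half of the fitted maximal effect; plate controls were basal vehicle for no effect and high inhibitor control for full effect; nearly all actives have a fitted effect of over 50% in size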
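Readout is a homogeneous TR-FRET IP1 immunoassay (Ex 320, Em 665 and 620), where raised cytosolic IP1 lowers signal. Cells were CHO-M1 treated 30 min at 37C with test compounds plus a little lithium; AC50 values came from Hill-equation fitting.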
PNC inhibitor: perinucleolar compartment assembly inhibition; PC3M PTB-GFP, PNC prevalence imaging, 16 h; stronger effect = lower value; activity change (PNC), negative = inhibition, % at 10 µM; 3.1% of 140,000 active;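 active means readout at or below -70, meaning at least 70% loss of cells showing the perinucleolar compartment, a nuclear body marking cancer cells; inconclusive means readout between -30 and a set limit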;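 further: plate controls were DMSO wells for no effect and camptothecin positive control wells for full effect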
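PC3M cells stably expressing PTB-GFP, 750–1000 cells/well, treated 16 h at 37 °C with compound (23 nl of library stock), in duplicate. After paraformaldehyde fixation and Hoechst stain, imaged at 20x; PNC prevalence scored by image analysis.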
IMPase inh: cell-permeable inhibitors of inositol monophosphatase (IMPase). P97697. CHO-M1 cells, IP1 accumulation, HTRF TR-FRET ratio. inhibition (IP1 accumulation), % at 46.1 µM. 120,000 tested, under 10 active. AID 901; active means well fitted curve in the direction sought with a large enough effect in the signal ratio, not every such curve was filed as active; inconclusive means small, poorly fitted or top-dose-only effect, or a change in a side signal; inactive means no such curve, though single readings can be large or run the other way; the % refers to the signal ratio;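 further: cells stimulated with carbachol in lithium chloride buffer; plate controls were DMSO basal wells for no effect and reference inhibitor wells for full effect; higher means more IMPase inhibition seen as more IP1 and lower FRET ratio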
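CHO-M1 cells (CHO stably expressing M1 receptor), compound up to 46 uM final, stimulated with carbachol (50 uM as added) in buffer with 50mM LiCl, pH 7.4, 30 min at 37C. Cytosolic IP1 read by TR-FRET; AC50 from Hill fits.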
* hit, by the source's call; ? = inconclusive; · = no result given; [ ] = another dose, or the depositor's remark. An excerpt weighted towards active compounds, which were near 11% of everything screened. Unless noted, the call rests on the fitted dose curve; in most records, active means well fitted curve in the direction sought with a large enough effect; inconclusive means small, poorly fitted or top-dose-only effect, or another doubt; inactive means no such curve, though single readings can be large; an effect the other way counts as inactive or inconclusive. Unless noted, on the % scale 0 is the no-effect control and ±100 the full control effect.

SMILES	ALDH1A1 inh	NPSR antag	HPGD inh	IMPase Li cell	PNC inhibitor	IMPase inh
COc1ccc(CN(Cc2cc3ccc(C)cc3[nH]c2=O)Cc2nnnn2C2CCCC2)cc1	?	?	?	23%[38.3 µM]	?	11
O=S(=O)(Nc1ncccn1)c1ccc(NC(=S)Nc2ccc(Cl)cc2)cc1	10µM*	-5%	·	·	·	·
CCN1C=C(C(=O)OC)C(c2cccc(C)c2)C(C(=O)OC)=C1	?	-9%[46.1 µM]	?	-12%[38.3 µM]	-80*	2
CCCCC1(C)NC(=O)N(CC(=O)Nc2ccc(S(=O)(=O)N3CCOCC3)cc2)C1=O (centres undefined)	3.2µM*	-9%[46.1 µM]	-11%	7%[38.3 µM]	-87*	8
COc1ccc(C(=O)CNc2ccccc2C#N)cc1	?	-10%	·	1%	·	·
COc1cccc(NC(=O)c2ccc(-c3ccc([N+](=O)[O-])cc3)o2)c1	?	-7%	·	14%	·	·
CCOc1ccc(CN(C)CC(=O)c2c(N)n(Cc3ccccc3)c(=O)n(CC)c2=O)cc1OC	13%	-14%[46.1 µM]	-11%	-9%[38.3 µM]	-8	-18
CC(C)c1onc(C(=O)N2CCCCCC2)c1[N+](=O)[O-]	25µM*	3%	·	-5%	·	·
CCc1c(O)nc(SCC(=O)Nc2ccc(C)cc2)n(C2CCCCC2)c1=O	20µM*	?	-12%	-8%[38.3 µM]	-20	1
Cc1ccc(C2C(C#N)=C(N)N(N(C)C)C3=C2C(=O)CCC3)cc1 (centres undefined)	-7%	5%	-7%	0%	-2	·
Cc1ccc(-c2nnc(N3CCN(C(=O)CN4CCOCC4)CC3)c3ccccc23)cc1	18µM*	-10%[46.1 µM]	-10%	24%[38.3 µM]	?	5
CC[n+]1c(/C=C(\C)SC)sc2ccccc21	6µM*	-26%[46.1 µM]	28µM*	25%[38.3 µM]	31	-1
O=C(c1ccc([N+](=O)[O-])cc1)N1CCN(Cc2ccccc2[N+](=O)[O-])CC1	10µM*	-2%	·	5%	·	·
C/C(=N\O)C1/C(=N/O)CC2C1C2(C)C (centres undefined)	-2%	16%[46.1 µM]	-6%	3%[38.3 µM]	20	1
CC1CCc2c(sc(NC(=O)Cn3cnc([N+](=O)[O-])n3)c2C(N)=O)C1 (centres undefined)	-3%	17%	·	0%	·	·
Cc1nc(-c2ccc(Cl)cc2)sc1C(=O)O	9%	-7%	·	-16%	·	·
CCCOc1ccc(/C=c2\sc3nc(-c4ccco4)nn3c2=O)cc1OCC	-5%	-10%[46.1 µM]	-17%	-3%	-5	10
Cc1ccc(C)c(S(=O)(=O)N/N=C2/CCCc3ccccc32)c1	?	?	-15%	-18%[38.3 µM]	0	3
COc1cc(NS(=O)(=O)c2ccc(NC(=S)NC(=O)C3CCCC3)cc2)nc(OC)n1	25µM*	-23%[46.1 µM]	-19%	23%[38.3 µM]	?	-7
O=C(N/N=C/C1CCCCC1)c1cc(Cl)ccc1O	?	-5%[46.1 µM]	?	5%[38.3 µM]	-23	?
Cc1ccc(C)c(Cn2cnc3c(cnn3C(C)(C)C)c2=O)c1	?	-14%[46.1 µM]	22µM*	34%[38.3 µM]	-1	1
O=C(CCCn1c(SCc2cccc(F)c2)nc2ccccc2c1=O)NCC1CCCO1 (centres undefined)	16µM*	?	·	6%	·	·
FC(F)(F)c1cc(-c2ccco2)nc(NCc2cccs2)n1	8.9µM*	-14%[46.1 µM]	-16%	-8%[38.3 µM]	-9	7
Cn1cccc1/C=N/NC(=O)c1ccn[nH]1	3%	6%	-5%	5%	-119*	-1
Cc1ccc2c(c1)CCCN2C(=O)c1cc2ccccc2oc1=O	14µM*	-2%[46.1 µM]	-14%	3%[38.3 µM]	-28	6
O=C(c1cccnc1)C1Cc2ccccc2C1=O (centres undefined)	·	-2%	·	·	·	·
Cc1ccc(C(=O)NCc2ccc(Cl)c(Cl)c2)o1	2%	6%[46.1 µM]	13µM*	-1%[38.3 µM]	18	1
CC(C)CCN=Cc1c(O)n(-c2ccccc2)c(=O)c2ccccc12	-11%	?	-13%	37%[38.3 µM]	?	0

Source: PubChem BioAssay
